# A selection: hits, their analogues and other compounds. The true share with any hit is near 1.1%.
# CCHF vOTU inh-1 – blocks the CCHF virus ovarian tumor domain protease. AID 651958. inhibition, % at 11.5 µM. CCHFV vOTU protease, Pep-AMC fluorescence. hit rate 0.55% among 370,000; further: 0% = vehicle wells with enzyme and 100% = no enzyme wells
# Vc quorum ag – quorum light induction in luxS cqsA deficient V. cholerae; V. cholerae BH1578 lux reporter, luminescence, 6 h; activation, % at 18.7 µM; hit rate 0.16% among 350,000; in the data active means activation mostly above about 9.7%, no sharp cut-off
# PrPC TRFRET – inhibitors of human cell surface prion protein PrPC; P04156; TR-FRET read-out; hit rate 0.43% among 370,000; inhibition, % at 13.8 µM; AID 720596; in the data active means inhibition above about 24%; further: 0% = median of the test wells and 100% = reference compound wells
# Yp Topo-I inh – Y. pestis Topo-I inhibition via cleavage products; activity, % at 10 µM; Y. pestis Topo-I cleavage product accumulation, plate reader; hit rate 0.064% among 360,000; in the data active means activity above about 50%, passing the limit was not always enough
# CCHF vOTU inh-2 – confirmation of CCHF virus vOTU protease inhibitors; shares compounds with CCHF vOTU inh-1; Recombinant CCHFV vOTU, Pep-AMC fluorescence; inhibition, % at 11.5 µM; hit rate 17% among 1,900
# * marks the source's active call; other numbers are inactive results; i = inactive; nt = not tested or not shown. Unless noted, no stated cut-off is given here; in the data, active means inhibition above about 30%; inactive means the rest.
SMILES,CCHF vOTU inh-1,Vc quorum ag,PrPC TRFRET,Yp Topo-I inh,CCHF vOTU inh-2
CC(=O)Nc1ccc(Nc2nc3ccccc3nc2NS(=O)(=O)c2ccc(Cl)c([N+](=O)[O-])c2)cc1,32*,1,-6,-6,15
O=C1CCn2c1c(O)c1ccccc1c2=O,95*,i,6,5,34*
Cc1cccc(NC(=O)CCCN=C2NS(=O)(=O)c3ccccc32)c1C,2,-3,6,3,nt
CC(=O)N/N=C/c1c(C)[nH]n(-c2ccccc2)c1=O,26,0,7,2,nt
Cc1[nH][nH]c(=O)c1C(c1ccc(-c2ccc(C(=O)O)cc2)o1)c1c(C)[nH][nH]c1=O,26,0,-15,11,nt
CCC(C)(C)n1nnnc1C(c1ccncc1)N1CCN(c2cccc(OC)c2)CC1 (stereo not drawn),-2,0,5,-1,nt
CC(CCc1ccccc1)NC(=O)c1ccc(NC(=O)c2ccccc2)cc1 (stereo not drawn),32*,0,-5,3,-8
COc1ccccc1CNC(=O)C1CSC2(C)CCC(=O)N12 (stereo not drawn),-4,i,-4,-11,nt
Cc1cc(C)nc(SCc2nnc(SCC(=O)N3CCCc4ccccc43)o2)n1,18,-1,1,12,nt
Cc1ccccc1Cn1c(O)c(N=NC(=S)Nc2ccccc2F)c2ccccc21,9,-1,-2,-12,nt
COc1ccc(CNCCS(=O)(=O)NC2CCCCC2)cc1,2,1,-4,3,nt
CN(/N=C/C=C/c1ccccc1)c1cc(=O)n(C)c(=O)[nH]1,32*,-1,-12,3,15
CCC(=O)N1CCCC1(C)C(=O)Nc1ccc(OC(F)F)cc1 (stereo not drawn),-1,i,-10,7,nt
CCN(CC)C(=O)N1CCN(C(=O)N2CCOCC2)CC1,1,-2,6,-1,nt
O=C(COc1ccc(S(=O)(=O)Nc2ccccc2)cc1)N1CCOCC1,10,0,7,5,nt
O=C(NC1CCc2ccccc21)c1cc(COc2ccc(F)cc2F)on1 (stereo not drawn),35*,-1,7,27,-16
CC(=C\c1ccccc1)/C=C1/SC(=S)N(C(C(=O)O)C(C)C)C1=O (stereo not drawn),32*,i,12,2,12
Cc1ccc([C@@H]2CC=C(C(=O)O)[C@H](c3ccc(C(C)(C)C)cc3)N2S(=O)(=O)c2ccc(C)cc2)cc1,42*,-1,2,35,19
CCc1nnc(NS(=O)(=O)c2ccc(Nc3ccc([N+](=O)[O-])c4nonc34)cc2)s1,31*,0,-54,-7,6
CCOC(=O)CSc1nc2ccccc2c(=O)[nH]1,-5,0,5,2,nt
CNC(=S)N(CCc1ccc(OC)c(OC)c1)C1CC(=O)N(c2ccccc2)C1=O (stereo not drawn),nt,i,nt,-16,nt
CC(=O)[C@H]1[C@@H]2C(=O)N(c3cccc(Cl)c3)C(=O)[C@@H]2[C@H]2c3ccccc3C=CN21,94*,-3,-2,-1,82*
CN(C)C(=O)c1c2c(nc3ccccc13)-c1ccccc1CC2,33*,-3,-6,7,-21
C[C@@H]1C(c2ccc(F)cc2)=NN(c2ccccc2)[C@H]1C(=O)N1CCOC1=O,17,-1,-2,-1,nt
Cc1cc(C(=O)N/N=C/c2c[nH]c3ccccc23)cs1,-4,0,3,-14,nt
SMILES,CCHF vOTU inh-1,Vc quorum ag,PrPC TRFRET,Yp Topo-I inh,CCHF vOTU inh-2
CCOc1ccccc1NC(=O)COC(=O)c1ccccc1SCC(=O)N1CCCC1,37*,-1,14,2,-10
CCCCNC(=O)c1onc(CSc2cccc(C)c2)c1C(=O)O,5,-1,2,12,nt
CCN(CC)C(=O)[C@H]1C[C@H](CC(=O)NCc2cccc(C(F)(F)F)c2)C(=O)N2CCc3c([nH]c4ccc(Cl)cc34)[C@]12C,32*,1,23,26,-3
CCN(Cc1ccc(C#CCCO)cc1)CC1CCCN(CCc2cccc(OC)c2)C1 (stereo not drawn),8,-2,-2,27,nt
CCOC(=O)C1(C)C=C(Nc2ccc(O)cc2)C(=O)N1c1ccc(O)cc1 (stereo not drawn),91*,0,-12,-7,-15
COc1cc(N)c2ncccc2c1OC,40*,1,-9,-4,3
COc1ccc(Oc2nc(-c3cccnc3)nc3ccccc23)cc1,-8,i,3,4,nt
COC(=O)CCC(=O)NC(=S)Nc1c(C)cccc1C,0,i,-1,-2,nt
COc1cc(/C=C2/C(=O)NN(c3ccc(F)cc3)C2=O)cc(Cl)c1O,6,i,0,1,nt
COC(=O)C1=C(C)N(Cc2cccc(C(F)(F)F)c2)C(=NCc2ccc(C(F)(F)F)cc2)NC1c1ccc(C(F)(F)F)cc1 (stereo not drawn),40*,nt,16,nt,11
Fc1ccc(Nc2cncc(-c3ccsc3)c2)cc1Cl,94*,-1,1,-5,14
Cc1nnc(N/N=C\c2ccc(-c3ccccc3[N+](=O)[O-])o2)n1N,101*,0,-13,-4,7

# Source: PubChem BioAssay (several laboratories)
